# From PubChem BioAssay
# GPR151 activ – activates the human receptor GPR151. 1% of 650,000 active. Q8TDV0. PathHunter beta-arrestin GPR151 cells, luminescence. activation, % at 11.2 µM; in the data active = activation above about 4.9%;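 note: 0% = median of compound wells and 100% = cells with positive control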
# FBW7 act – human FBW7 E3 ligase activation, primary screen; AID 1259310; normalized activity (activation), % at 26.1 µM; Q969H0; 0.13% of 650,000 active; AlphaScreen FBW7–phospho-cyclin E peptide binding, activator screen; in the data active = normalized activity above about 1.9%;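 note: purified mutant Fbw7 with reduced substrate affinity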
# Target sequence (Q969H0 whole entry, looked up): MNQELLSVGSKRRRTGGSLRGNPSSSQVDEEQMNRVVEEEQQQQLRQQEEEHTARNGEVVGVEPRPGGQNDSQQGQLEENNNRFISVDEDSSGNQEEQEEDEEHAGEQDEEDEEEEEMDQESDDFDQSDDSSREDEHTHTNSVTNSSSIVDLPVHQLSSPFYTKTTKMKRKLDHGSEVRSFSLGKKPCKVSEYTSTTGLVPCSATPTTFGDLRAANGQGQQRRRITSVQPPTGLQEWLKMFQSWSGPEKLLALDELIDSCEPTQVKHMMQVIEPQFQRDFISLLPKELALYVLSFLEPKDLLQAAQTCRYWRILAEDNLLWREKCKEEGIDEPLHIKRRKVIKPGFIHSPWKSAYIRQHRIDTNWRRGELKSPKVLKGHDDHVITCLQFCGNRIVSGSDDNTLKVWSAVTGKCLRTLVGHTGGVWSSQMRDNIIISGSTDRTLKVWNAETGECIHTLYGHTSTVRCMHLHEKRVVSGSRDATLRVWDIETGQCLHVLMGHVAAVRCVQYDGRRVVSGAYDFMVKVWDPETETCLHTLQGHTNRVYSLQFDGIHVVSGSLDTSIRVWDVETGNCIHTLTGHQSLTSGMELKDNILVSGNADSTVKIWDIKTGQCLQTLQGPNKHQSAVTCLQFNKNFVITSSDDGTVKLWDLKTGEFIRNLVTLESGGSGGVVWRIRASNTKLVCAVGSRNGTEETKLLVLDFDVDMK
# MITF inh – blocks human microphthalmia-associated transcription factor; AlphaScreen MITF homodimerization, bead proximity signal; 0.91% of 650,000 active; inhibition, % at 2.6 µM; O75030; in the data active = inhibition above about 50%;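 note: 0% = vehicle wells with protein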
# TEAD-YAP inh – TEAD-YAP interaction inhibition; HEK-TIYL cells, TEAD-Gal4/YAP UAS-luciferase luminescence; inhibition, % at 9.12 µM; 1.4% of 640,000 active; AID 1259422; in the data active = inhibition above about 32%;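 note: 0% = median of test compound wells and 100% = reference inhibitor wells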
# Starred values were filed as active, the others as inactive. In the library only some 3.5% were active in any assay of this set; here they are far more common.
SMILES,GPR151 activ,FBW7 act,MITF inh,TEAD-YAP inh
Cc1ccc(/C=C(\C#N)C(=O)Nc2cccc(Cl)c2Cl)o1,0,0,8,-2
CCC(=O)OCCN1C(=O)c2cccc3c(N4CCOCC4)ccc(c23)C1=O,-1,0,-12,-3
Cc1ccn2cc(C34CC5CC(CC(Cl)(C5)C3)C4)nc2c1,4,0,-1,-8
COc1cc(CN2CCC(N3CCOCC3)CC2)cc(OC)c1OC,0,1,24,-2
O=S(=O)(NNC(=S)NCC1CCCO1)c1cc(Cl)ccc1Cl (stereo unspecified),-1,0,6,3
O=[N+]([O-])c1ccc(C(Nc2nccs2)c2ccc3cccnc3c2O)cc1 (stereo unspecified),-1,-2,18,27
CCOC(=O)C1=C(C)NC2=C(C(=O)CCC2)C1c1ccc2c(c1)OCO2 (stereo unspecified),0,0,6,14
Cc1ccccc1-c1nnn(CC(=O)NC(=O)NC(C)C)n1,1,0,-3,11
O=C(Nc1cnc2ccccc2c1)c1cccc(F)c1,-1,0,-3,36*
COCc1cc(CN2CCOCC2)c(O)c2ncccc12,1,-2,90*,2
O=C(/C=C/c1cccc(C(F)(F)F)c1)Nc1ncc(Cc2cccc(Cl)c2)s1,2,0,11,1
CC(C)(C)NC(=O)C(=O)N/N=C/c1ccccc1O,0,-2,53*,-44
COc1ccc(CNc2ccc3ncc(-c4ccc(O)c(OC)c4)n3n2)cc1,0,0,14,1
NC(=S)/N=C1\CCN(c2cccc(C(F)(F)F)c2)N1,-1,0,-4,35*
O=c1c(Oc2ccc(Cl)cc2)coc2cc(O)ccc12,2,0,12,-4
CCOC(=O)c1cnn(-c2ccccc2Cl)c1CNCc1csc(C)n1,4,0,-4,4
CCN1/C(=C/c2ccc3cc(OC)ccc3[n+]2CC)Sc2ccc(OC)cc21,4,-1,30,87*
CC(C)(C)C(=O)CN1CCN(CC(=O)Nc2ccc(F)cc2)CC1,-3,0,25,-10
CCc1ccc(-c2nc(CSCC(=O)N3CCN(c4ccccn4)CC3)c(C)o2)cc1,0,-1,3,35*
O=C(Cn1nnc2ccccc21)N/N=C/c1cc([N+](=O)[O-])ccc1O,0,0,73*,9
Cc1nc(C)c(CC(=O)Nc2nc3c(s2)CCCC3)s1,0,0,4,40*
CCC(=O)Nc1ccc2nc(SCC(=O)N3CCN(c4ccccc4)CC3)sc2c1,3,0,5,45*
CCOC(=O)c1c(NC(=O)c2ccc(C)cc2)sc(C(=O)Nc2ccccc2)c1C,1,1,-4,-7
CCOc1ccc(S(=O)(=O)Nc2cc(OC)ccc2OC)cc1C,-1,0,6,52*
OCC1CCCCN1Cc1cccc(Cl)c1Cl (stereo unspecified),-1,1,6,3
SMILES,GPR151 activ,FBW7 act,MITF inh,TEAD-YAP inh
COC(=O)CSc1nnc(-c2ccc(C(C)(C)C)cc2)o1,-1,0,1,66*
Cc1nc2nc(CC(=O)NCc3ccccc3)nn2c(C)c1Cc1cccc(Cl)c1,0,0,-4,55*
O=C(NCc1ccccn1)c1cccc2cc[nH]c12,-1,0,11,-31
O=C1C(Cl)=C(NCCN2CCCCC2)C(=O)c2ccccc21,-4,0,9,41*
COc1ccc(C)cc1NC(=O)CSc1nc2cc3c(cc2cc1C#N)OCCO3,0,0,5,67*
COC(=O)c1sc(NC(=O)c2ccc([N+](=O)[O-])c(C)c2)c(C(=O)OC)c1C,0,0,-2,6
Clc1ccc(Nc2ncnc3sc4c(c23)CCCC4)cc1,2,0,-6,-1
N#CC1=C(SCC(=O)Nc2ccc(Br)cc2)NC(=O)CC1c1ccc(O)cc1 (stereo unspecified),0,0,14,39*
COc1ccc(C(=O)Nc2cnc3ccccc3c2)cc1,-8,0,-2,84*
Cn1cnnc1-c1ccc(Nc2nccc(-c3cncc(N4CCOCC4)c3)n2)cc1,0,1,27,33*
COc1ccc(/C=C/C(=O)N(Cc2ccccc2)Cc2ccccc2)cc1,0,0,-2,1
O=C1C=C(Nc2ccc(Cl)cc2)CC(c2ccccc2)C1 (stereo unspecified),0,0,12,33*
O=C1C2CCCCC2C(=O)N1c1ccc2c(c1)CCC2 (stereo unspecified),-3,0,19,-18
COc1cccc(C(=O)/C=C\Nc2ccc3c(c2)OCO3)c1,-1,0,1,85*
Cc1cccc(NC(=O)c2cc(Cl)ccc2[N+](=O)[O-])c1,-1,0,0,45*
Cn1c(=O)n(CC(=O)NC2CCCCC2)c2cccnc21,0,0,9,1
Cc1ccc(-c2cc(C(F)(F)F)n3nc(C)c(-c4ccccc4)c3n2)cc1,0,0,-3,-1
CN(C)C(CN=C1NS(=O)(=O)c2ccccc21)c1ccccc1 (stereo unspecified),-2,0,-5,0
COc1cccc(/C=N/Nc2nc3ccccc3nc2C)c1O,-1,0,-92,63*
CCC(C)c1ccccc1OCCOCCN1CCCC1 (stereo unspecified),0,0,12,2
c1cc(-c2cncc(N3CCOCC3)c2)nc(Nc2ccc(OCCN3CCOCC3)cc2)n1,-1,0,16,78*
Cc1ccc(CN2CCNC(=O)C2CC(=O)NC23CC4CC(CC(C4)C2)C3)cc1 (stereo unspecified),0,0,5,-3
COc1ccc(CC(=O)NCC2(c3ccc(OC)c(OC)c3)CCCC2)cc1OC,2,0,3,16
COc1cccc2oc(-c3ccccc3)cc(=O)c12,-11,0,12,60*
COc1ccc(S(=O)(=O)CCC(=O)Nc2cccc3c2CCCC3)cc1,0,0,7,18
Cc1ccc(C(=O)N/C(=C/c2ccc(-c3ccc(Cl)cc3)o2)C(=O)NCc2ccccc2)cc1,-1,0,3,-5
CCOc1cccc(/C=N/NC(=O)c2cc(-c3cccc([N+](=O)[O-])c3)n[nH]2)c1O,0,0,41,60*
O=C(N/N=C/c1ccc(O)cc1)c1cccs1,-7,0,16,-50
